Compound activity: PubChem BioAssay, National Center for Advancing Translational Sciences (NCATS)
Rows were chosen to be rich in hits. Some 11% of all compounds tested hit in one or more screens of this group.
HP1b chromo inh: HP1-beta chromodomain-methylated histone interaction inhibition. P83916. AlphaScreen HP1-beta / biotin-H3K9me3 peptide binding. Potency, µM (doses to about 114 µM), actives largely listed as inhibitors. 390,000 compounds, 0.56% hits. AID 540317; also: nearly all actives have a fitted effect of over 70% in size
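AlphaScreen: HP1-beta (50 nM) preformed 30 min with biotin-H3(1-18)K9me3 peptide (50 nM) in PBS pH 7.4, 0.01% Tween-20. Compound added for 30 min at RT, then streptavidin donor/nickel chelate acceptor beads (10 ug/mL) for 30 min.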
L3MBTL1 block: inhibitors of human L3MBTL1 | Q9Y468 | AlphaScreen L3MBTL1–H3K9me1 peptide binding | Potency, µM (highest dose often 57.1 µM), most hits filed as inhibitors | 230,000 compounds, 0.66% hits | AID 485360; also: nearly all actives have a fitted effect of over 60% in size
Target sequence (Q9Y468 whole entry, looked up): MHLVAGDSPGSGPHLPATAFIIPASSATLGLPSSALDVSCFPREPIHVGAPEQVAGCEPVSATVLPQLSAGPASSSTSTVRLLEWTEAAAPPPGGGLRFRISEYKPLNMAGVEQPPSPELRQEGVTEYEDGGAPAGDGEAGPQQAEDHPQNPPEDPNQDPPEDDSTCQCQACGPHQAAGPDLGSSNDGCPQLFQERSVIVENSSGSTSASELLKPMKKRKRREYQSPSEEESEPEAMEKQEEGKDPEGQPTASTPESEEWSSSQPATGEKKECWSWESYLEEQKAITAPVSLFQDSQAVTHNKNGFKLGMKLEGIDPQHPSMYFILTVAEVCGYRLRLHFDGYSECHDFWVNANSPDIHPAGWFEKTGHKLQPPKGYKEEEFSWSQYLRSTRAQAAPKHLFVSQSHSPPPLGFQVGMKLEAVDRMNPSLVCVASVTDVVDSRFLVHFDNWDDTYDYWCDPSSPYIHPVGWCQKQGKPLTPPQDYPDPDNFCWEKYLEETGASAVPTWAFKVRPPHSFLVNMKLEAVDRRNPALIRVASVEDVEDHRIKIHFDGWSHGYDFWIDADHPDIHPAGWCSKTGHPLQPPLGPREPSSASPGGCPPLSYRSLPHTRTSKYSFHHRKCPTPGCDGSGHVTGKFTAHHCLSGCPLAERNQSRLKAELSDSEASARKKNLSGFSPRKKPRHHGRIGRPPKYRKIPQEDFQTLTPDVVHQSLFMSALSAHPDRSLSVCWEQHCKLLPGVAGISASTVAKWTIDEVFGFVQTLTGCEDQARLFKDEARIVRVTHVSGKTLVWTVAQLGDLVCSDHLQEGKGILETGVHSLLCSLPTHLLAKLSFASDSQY
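AlphaScreen proximity signal between nickel-chelate acceptor and streptavidin donor beads (final 10 ug/mL) reports binding of 50 nM L3MBTL1 to 75 nM biotin-H3 K9me1 peptide; complex incubated with compounds 30 min at room temperature; cefsulodin titration as control.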
JMJD2A Tudor: JMJD2A Tudor domain (human) inhibition. AlphaScreen JMJD2A-Tudor / H3K4me3 peptide binding. Potency, µM (highest dose often 114 µM), actives largely listed as inhibitors. 390,000 compounds, 4.4% hits. AID 504339; also: nearly all actives have a fitted effect of over 50% in size
BAZ2B inh: BAZ2B (human) inhibition; AlphaScreen BAZ2B-H3K14Ac peptide displacement; 360,000 compounds, 4.4% hits; Q9UIF8; AID 504333; Potency, µM (highest dose often 114 µM), most hits filed as inhibitors; also: nearly all actives have a fitted effect of over 60% in size
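Inhibition is scored as reduced AlphaScreen emission. The BAZ2B/b-H3(5-23)K14Ac complex (50 nM each) in PBS pH 7.4, 0.01% Tween-20 meets compound (up to 110 uM) for 30 min at RT before bead addition.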
G9a inh: blocks human histone lysine methyltransferase G9a. AID 504332. Potency, µM (titrated, usually from 102 µM), usual class: inhibitors. Q96KQ7. 350,000 compounds, 8.8% hits. G9a H3K9 monomethylation, AlphaScreen, 2 h; also: nearly all actives have a fitted effect of over 75% in size
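AlphaScreen read-out: biotin-H3K9 peptide (500 nM) methylation by 20 nM enzyme with 20 uM SAM, 2 h at room temperature after 15 min compound preincubation; anti-monomethyl H3K9 antibody plus donor/acceptor beads, 10 min dark.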
Hits are given with their value; - = inactive; ? = inconclusive; . = no result given; [ ] = remark or other dose. Calls follow the shape of the dose curve; as a rule, active = well fitted inhibition curve with a large enough effect; inconclusive = small, poorly fitted or top-dose-only effect; inactive = no such curve, though single readings can be large or run the other way.

SMILES	HP1b chromo inh	L3MBTL1 block	JMJD2A Tudor	BAZ2B inh	G9a inh
CCCCn1cc2c(c1-c1ccc(Cl)cc1)c(=O)n(C)c(=O)n2C	-	.	-	?	?
O=C1N=C(O)CN1/N=C\c1ccc(-c2ccc([N+](=O)[O-])cc2)o1	.	.	.	.	-[21.5 µM]
CC(=O)Nc1ccc2c(c1)C(C)(C)C(C)N2C (stereo unspecified)	-	.	-	?	18µM
COc1ccc(C(=O)NC2(C(F)(F)F)C(=O)NC(C)=C2C#N)cc1 (stereo unspecified)	-	.	-	-	-
COc1ccc(Cn2ncc3c4sc(C)cc4n(C)c3c2=O)cc1	.	.	-	.	.
CC[C@]1(c2cccc(C)c2)C(=O)N(C(=O)OC)N1C(=O)OC	-	-	-	-	40µM
CCc1ccc(CCC(=O)Nc2nc(CC(C)=O)ns2)o1	-	-	?	-	70.8µM
CC(=O)c1c(C)[nH]c(C(=O)CSc2nnc(-c3ccc(Cl)cc3)n2CC2CCCO2)c1C (stereo unspecified)	-	.	79.4µM	-	50.1µM
O=c1cc(CCl)nc2sc3ccccc3n12	-	?	50µM	50µM	?
COc1ccccc1N1CCN(c2nc(C)nc3c2oc2ccccc23)CC1	-	-	45µM	50µM	40µM
O=c1[nH]n2c(=O)c3c([nH]c2c1N=Nc1cccc(C(F)(F)F)c1)CCCC3	-	-	?	-	-
Cn1cnnc1SCC(=O)c1ccc(OC(F)F)cc1	-	.	31.6µM	-	?
Cc1cc2c(cc1C)/C(=N/NC(=O)c1ccccn1)CCC2	-	-	-	50µM	.
Cc1c(Cl)cccc1NCC(=O)Nc1ccc(Cl)cc1F	-	-	-	-	-
CC1CCN(CCOCCOc2ccccc2Br)CC1	?	-[11.4 µM]	2.51µM	56.2µM	?
Cc1ccc(NC(=S)NNC(=O)c2cccc([N+](=O)[O-])c2)cc1Cl	-	?	?	?	13µM
COc1ccc(CC2SC(=Nc3ccc(F)cc3)NC2=O)cc1 (stereo unspecified)	-	.	-	-	56µM
CCCN1CNc2c(c(=O)[nH]c(=S)n2CCc2ccc(Cl)cc2Cl)C1	-	.	-	.	.
CC(=O)Nc1ccc(S(=O)(=O)Nc2ccc([N+](=O)[O-])cc2)cc1	.	.	.	.	-[2.33 µM]
Cc1ccc(C)c(N(C)C(=O)C2CCN(S(=O)(=O)c3cccc4nsnc34)CC2)c1	-	.	-	.	-
COc1ccc(N(CC(=O)NCCc2ccccc2)C(=O)CCC(=O)Nc2nccs2)cc1	?	.	-	-	56.2µM
COc1cccc(CNC(=O)c2ccc(-n3c(C)cc4c3CCCC4)cc2)c1	-	.	-	-	?
COc1ccc(CCNC(=O)c2cc3c(=O)n(C)c4cc(Cl)ccc4c3s2)cc1OC	-	.	-	.	-
Cc1c(NC(=S)NC(=O)c2cccc(Br)c2)c(=O)n(-c2ccccc2)n1C	-	-	-	-	.
C/C(=N\NC(=O)c1ccncc1)c1cc2ccccc2oc1=O	-	-	-	?	-
SMILES	HP1b chromo inh	L3MBTL1 block	JMJD2A Tudor	BAZ2B inh	G9a inh
Cc1ccc(S(=O)(=O)c2cc(O)ccc2O)cc1C	-	.	-	-	50µM
O=C(COC(=O)c1ccccc1OC(F)F)Nc1ccc(N2CCCCC2)cc1	-	-	-	-	7.9µM
O=C(COc1ccc(Cl)cc1)Nc1nc(-c2ccncc2)cs1	?	.	-	-	7.94µM
COCC(C)NCc1ccc(OC)c(Br)c1 (stereo unspecified)	?	-	18µM	50µM	?
C#CCOCCOCCOCCNc1nc(N2CCN(C(=O)[C@H](CCC(=O)O)n3cc(C(N)CO)nn3)CC2)nc(N2CCN(C(=O)[C@H](CCC(=O)O)n3cc(C(N)CO)nn3)CC2)n1 (stereo partly specified)	.	.	.	14µM	?
COc1ccc(-n2nc(C(=O)NCC(=O)N3CCN(c4ccccc4)CC3)c3ccccc3c2=O)cc1OC	-	.	-	-	45µM
O=C(c1ccccc1Oc1ccccc1)N1CCN(c2ccccc2)CC1	-	-	-	-	40µM
CCOc1cc(CN2CCc3c([nH]c4ccccc34)C2)ccc1OC	?	-	3.2µM	50µM	11µM
COc1nccnc1NS(=O)(=O)c1ccc(N=Cc2c(C)[nH]n(-c3ccc(C)c(C)c3)c2=O)cc1	-	-	?	?	45µM
COc1ccc(OC)c(CCNC(=O)c2nn(C)c3c2CSc2ccccc2-3)c1	-	.	-	-	-
COc1ccc(-n2c(N)c(C(=O)NCc3cccnc3)sc2=S)cc1	-	.	-	-	-
O=C(NCc1cccc(F)c1)c1ccc2nc(N3CCCCC3)sc2c1	-	.	-	-	-
NS(=O)(=O)c1ccc(CNC(=O)c2csc3c2CCCC3)cc1	-	-	-	-	20µM
CN(C)c1ccc(/C=C(/C(=O)c2ccc(Cl)cc2Cl)n2cncn2)cc1	-	-	?	50µM	-
CCCc1nnc(NC(=O)CCC(=O)N2CCN(CCn3c(C)ccc3C)CC2)s1	-	-	-	-	70.8µM
COc1ccccc1OCc1nc(C#N)c(N2CCCC2)o1	-	-	-	-	-
CSc1ncccc1C(=O)N1CCN(S(=O)(=O)c2cc(C)ccc2C)CC1	-	.	-	-	-
O=C1NC2(CCCCC2)C(=O)N1/N=C/c1ccccc1Br	-	.	-	-	-
CCc1ccc(NC(=O)N2CCN(Cc3cc(=O)n4nc(-c5ccccc5OC)sc4n3)CC2)cc1	-	.	-	-	-
O=C(O)c1ccc(-n2cc(-c3cc4ccccc4oc3=O)[nH]c2=S)cc1	-	.	1.3µM	-	-
Cc1cc(C(=O)N2CCCC(Nc3ccc(C(C)C)cc3)C2)nn1C (stereo unspecified)	-	.	-	-	?
CCC(=O)Oc1ccc(C/C(=N\O)c2ccc(O)cc2O)o1	-	31.6µM	?	?	12.6µM
CCN(CC)c1ccc(/C=C2\C(=O)c3ccc(C(=O)O)cc3C2=O)cc1	40µM	?	45µM	14µM	11µM
